Screening data deposited in PubChem by National Center for Advancing Translational Sciences (NCATS).
HT1080NT lethal – qHTS for induction of synthetic lethality in tumor cells producing 2HG: qHTS for the HT-1080-NT fibrosarcoma cell line | HT-1080-NT fibrosarcoma viability, CellTiter-Glo ATP luminescence, 48 h | Potency, µM (top dose mostly 46.1 µM), for the others: at the top dose activity, negative = less viability, hits mostly cytotoxic | hit rate 1.6% among 360,000 | AID 686970, 2013;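 note: NT is the 2HG producing partner of a matched IDH1 knockdown line; 0% = DMSO-treated cells and -100% = media-only wells without cells; nearly all actives have a fitted effect of over 55% in size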
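HT-1080-NT fibrosarcoma cells (2HG-overproducing), 750 cells/well in RPMI with 5% FBS, dosed after 2 h and incubated 48 h at 37C. CellTiter-Glo luminescence normalized to DMSO and no-cell wells; concentration-response curves fitted and classed.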
KB-V1 MDR tox – qHTS assay for MDR1-selective chemotherapeutics: Primary screen using the drug-selected MDR subline cells KB-V1; hit rate 3.4% among 400,000; KB-V1 MDR cells viability, CellTiter-Glo, 72 h; Potency, µM (titrated, usually from 46.1 µM), usual class: cytotoxic; note: nearly all actives have a fitted effect of over 60% in size
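Drug-selected KB-V1 cells, grown in DMEM lacking phenol red with 10% FBS, receive compound titrations; after three days at 37 degrees C, surviving cell ATP is quantified by CellTiter-Glo luminescence and responses normalized and curve-fitted.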
HT1080 IDH1KD tx – qHTS for induction of synthetic lethality in tumor cells producing 2HG: qHTS for the HT-1080-IDH1KD cell line; AID 686971, 2013; hit rate 2% among 360,000; Potency, µM (highest dose often 46.1 µM), without a hit: at the highest dose activity, negative = toxicity, hits mostly cytotoxic; HT-1080 IDH1 knockdown viability, ATP luminescence, 48 h;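 note: 0% = DMSO wells and -100% = cell-free medium wells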
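CellTiter-Glo luminescence after 48 h compound exposure at 37 degrees C of IDH1-knockdown HT-1080 cells in 5% FBS RPMI. %Activity scaled between DMSO wells and cell-free media wells, with curves fitted and assigned curve classes.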
TDP1 cell noCPT – qHTS for Inhibitors of human tyrosyl-DNA phosphodiesterase 1 (TDP1): qHTS in cells in absence of CPT. hit rate 15% among 420,000. DT40 Tdp1-/- hTDP1 cells, no CPT, ATP luminescence, 48 h. Potency, µM (highest dose often 46.2 µM), inactives show at the highest dose activity change, negative = growth inhibition, actives largely listed as inhibitors; note: nearly all actives have a fitted effect of over 55% in size
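Growth kinetics read by CellTiter-Glo luminescence after ≥48 hr at 37 °C. Cells: DT40 Tdp1-/- stably carrying human TDP1, 400 per well, compound exposure in the absence of CPT (DMSO vehicle).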
DT40 TDP1 CPT – qHTS for Inhibitors of human tyrosyl-DNA phosphodiesterase 1 (TDP1): qHTS in cells in presence of CPT; hit rate 12% among 420,000; AID 686979, 2013; Potency, µM (series often up to 46.2 µM), for the others: top-dose activity change, negative = growth inhibition, hits mostly inhibitors; chicken DT40 Tdp1-/-;hTDP1 cells + 20 nM CPT, ATP luminescence, 48 h; note: nearly all actives have a fitted effect of over 55% in size
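Chicken DT40 Tdp1-/- cells stably complemented with human TDP1 were seeded at 400 cells/well in medium containing 20 nM camptothecin, exposed to pin-transferred compounds, and grown at 37 °C for at least 48 hr. Viability was read as ATP luminescence.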
KB-3-1 cytotox – qHTS assay for MDR1-selective chemotherapeutics: Primary screen using the parental adenocarcinoma cell KB-3-1 | KB-3-1 viability, CellTiter-Glo ATP luminescence, 72 h | Potency, µM (highest dose often 46.1 µM), most hits filed as cytotoxic | hit rate 1.4% among 400,000 | AID 1347075, 2019; note: nearly all actives have a fitted effect of over 60% in size
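Parental KB-3-1 adenocarcinoma cells in phenol-red-free DMEM with 10% FBS were pin-treated with compounds at several concentrations, incubated 72 h at 37 °C, and viability read by CellTiter-Glo luminescence; concentration-effect curves were fitted after normalization.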
* marks the source's active call; other numbers are inactive results; i = inactive; ? = inconclusive; · = no result shown; ! = a repeat was not active; [ ] = dose if it differs, or a comment. Rows were chosen to be rich in hits. Some 19% of all compounds tested hit in one or more screens of this group. Calls come from the whole dose curve; as a rule, active = well fitted curve in the direction sought with a large enough effect; inconclusive = small, poorly fitted or top-dose-only effect, or another doubt; inactive = no such curve, though single readings can be large; an effect the other way counts as inactive or inconclusive. Unless noted, % is set by controls: 0 for no effect and ±100 for the full control effect; potency is the fitted concentration of half-maximal effect.

SMILES	HT1080NT lethal	KB-V1 MDR tox	HT1080 IDH1KD tx	TDP1 cell noCPT	DT40 TDP1 CPT	KB-3-1 cytotox
CC1(C(=O)Nc2cnc3ccccc3c2)CCN1Cc1ccccc1Cl (configuration not stated)	?	i	?	15µM*	16µM*	i
CCn1cc(C(=O)NCC(C)C)c(=O)c2cc(F)c(N3CCN(C(=O)c4ccco4)CC3)cc21	-15%	16µM*	0%	21µM*	?	i
O=S1(=O)CC(N2CCN(c3ccccn3)CC2)CN1C1CCCCC1 (configuration not stated)	2%	i	-3%	-30%	-29%	i
CCCCOc1ccc(CNC(=O)CCCN2C(=O)CSc3c2c(C)nn3-c2ccccc2)cc1	·	i	·	13µM*	18µM*	i
COc1ccc(S(=O)(=O)N2CCN(Cc3cccc(F)c3)CC2)cc1	?	i	3%	29µM*	-4%	i
CC(=O)c1ccccc1NC(=O)c1ccc(N2CCCC2=O)cc1	-2%	i	-5%	?	?	i
CSc1cccc(NC(=O)C2CCN(S(=O)(=O)c3ccc4[nH]c(=O)ccc4c3)CC2)c1	·	i	·	-9%	-16%	?
COc1ccc(C(=O)C[n+]2ccc3c(c2)nc(-c2ccccc2)n3C)cc1	?	i	?	8.2µM*	12µM*	?
Cc1nn(C)cc1CN1CCOc2ccc(CN3CCC(Oc4cccnc4)CC3)cc2C1	·	·	·	?	-7%[9.04 µM]	·
CCc1cc(=O)oc2c(C)c(OCC(=O)N3CCCc4ccccc43)ccc12	-24%	?	?	?	18µM*	i
C=CCN(c1ccccc1OC)S(=O)(=O)c1cccc(C(=O)NCc2cccs2)c1	-8%	?	-5%	18µM*	15µM*	i
CCC[C@@H](CN1CCC[C@H]1CN1C(N)=NC[C@@H]1Cc1ccccc1)N1C[C@@H]([C@H](C)CC)N(CCCC2CCCC2)C1=N	?	i	?	8.2µM*	10µM*	?
CCOC(=O)c1cc(-c2ccccc2)n(CC(=O)Nc2ccccc2OCC)c1C	·	·	·	9.2µM*	-81%	·
CCCn1c(N)c(C(=O)COC(=O)/C=C/c2ccc(OC(F)F)c(OC)c2)c(=O)[nH]c1=O	-29%	i	?	?	-2%	?
COc1ccc(NC(=O)CCc2nnc3n(C)c(=O)c4sccc4n23)cc1Cl	·	i	·	-3%	-4%	i
C/C(=N/NC(=O)c1ccccc1)c1ccc(NC(=O)C(F)(F)F)cc1	15%	i	13%	-16%	-27%	i
CCOC(=O)c1c(C)oc2ccc(N(C(=O)c3ccncc3)S(=O)(=O)c3ccc(F)cc3C)cc12	·	?	·	23µM*	?	i
COc1ccccc1CCNC(=O)CCn1c(=O)c2cccn2c2ccc(F)cc21	1%	i	11%	12µM*	23µM*	i
O=C(Cn1ncc(Cl)c(Cl)c1=O)NC1CCCCC1	13µM*	i	15µM*	15µM*	10µM*	?
O=C1C(O)CC2c3ccccc3CC3(CCCC3)N12 (configuration not stated)	-2%	i	1%	-20%	?	i
COc1ccc(-c2nnc(NC(=O)c3cc(Cl)ccc3Cl)o2)cc1	-12%	i	-27%	?	16µM*	?
C[C@@H]1CCCCO[C@H](CN(C)C(=O)Nc2cccc3ccccc23)[C@@H](C)CN([C@H](C)CO)C(=O)c2cc(N(C)C)ccc2O1	-1%	?	2%	9.2µM*	15µM*	i
C#CCN(C[C@@H]1[C@@H](OC(=O)NCc2ccccc2F)[C@@H](OC(=O)NCc2ccccc2F)Cn2c(=O)n(CCCCCC)c(=O)n21)S(=O)(=O)c1ccc(C)cc1	-2%	i	8%	12µM*	?	i
O=C(/C=C/NNC(=O)c1ccccc1O)c1ccccc1	-24%	i	?	16µM*	?	?
CCOC(=O)c1ccc(CN(Cc2ccc(C)cc2)S(=O)(=O)c2ccc(F)c(C(=O)Nc3ccc(C)c(F)c3)c2)cc1	·	·	·	-17%	-6%	·
SMILES	HT1080NT lethal	KB-V1 MDR tox	HT1080 IDH1KD tx	TDP1 cell noCPT	DT40 TDP1 CPT	KB-3-1 cytotox
CN1CCC(=O)N([C@H](CSc2ccccc2)c2ccccc2)CC1	0%	?	-3%	18µM*!	?	i
O=C(COC(=O)c1ccc(O)cc1)Nc1ccc(OC(F)F)cc1	-1%	i	10%	16µM*	?	i
Cc1ccc(OCCCC(=O)Nc2sc3c(c2C(N)=O)CCC(C)C3)cc1 (configuration not stated)	·	i	·	-27%	-9%	i
Cc1ccc(NC(=O)c2c(C)nc3sc(C(=O)Nc4ccc(F)cc4)c(N)c3c2-c2ccc(Cl)cc2)c(C)c1	·	i	·	-12%	-9%	i
C[C@@H]1CCCCO[C@H](CN(C)C(=O)c2ccccc2)[C@@H](C)CN([C@H](C)CO)C(=O)c2cc(NC(=O)NC3CCCCC3)ccc2O1	2%	?	1%	?	?	i
COc1ccc(N2CCN(C(=O)c3ccc4c(c3)CCN4S(C)(=O)=O)CC2)cc1	6%	?	1%	?	?	i
CCN1CCN(C(c2cccs2)C(C)NS(=O)(=O)c2ccc(Br)cc2)CC1 (configuration not stated)	0%	23µM*	-1%	26µM*	?	i
CCOC(=O)C1(CC2CC2)CCN(Cc2cn[nH]c2-c2ccccc2)CC1	4%	i	2%	13%	-13%	i
Cc1ccc2oc(-c3cc(NC(=O)CC(C)C)ccc3Cl)nc2c1	·	i	·	12µM*	10µM*	i
Cc1noc(/C=C/N(C)C)c1S(=O)(=O)N1CCCC(C(=O)NC2CCCCC2C)C1 (configuration not stated)	-24%	i	0%	21µM*	?	i
CCCCCCOC(=O)CC1CC(C(C)=O)C1(C)C (configuration not stated)	9%	i	16%	?	0%	i
CCOc1ccc(NC(=O)N2CCN(Cc3cc(=O)n4nc(-c5ccc(OC)cc5)sc4n3)CC2)cc1	·	i	·	-20%	-2%	i
Cc1ccc(-c2cc(C(=O)N/N=C/c3ccco3)n[nH]2)s1	9%	?	-1%	?	-26%	i
COc1ccc(CNC(=O)CN(C(=O)c2csnn2)c2cccc3ccccc23)cc1	-2%	i	-8%	-23%	-2%	i
